Among the data in PubChem BioAssay (NCI) are growth values, retold here.

The structures appear in SMILES notation. This is part of a sample that, as a whole, favours compounds with a hit. Of some 83,000 tested, about 20% had one in any assay.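 Cells were grown in 96-well plates and exposed to the test compound at a single concentration for 48 hours; results are reported as percent growth, with values below 10 considered active.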 A number with no mark means an inactive call.

The test system of the assay is MDA-MB-468 breast. The assay is described as follows: NCI-60 one-dose screen, 48 h (100 = growth as untreated, 0 = no growth, -100 = all killed). The note with it: 10 µM unless noted.
For the compound `O=S(=O)(Nc1ccc2c(c1)OC(F)(F)O2)c1ccc(-c2cnc(C3CC3)o2)cc1`, the growth is 15.3%.
Next, `Cc1oc2c(Cc3ccc(NC(=O)c4ccc(Cl)cc4)cc3)ncnc2c1C(=O)NO`: 92.1%; `Nc1ccc(N)c2c1C(=O)c1cccc([N+](=O)[O-])c1C2=O`: 54.8%.
Next, `CCCCC(=O)Nc1ncc(Cc2ccccc2Cl)s1`: 14.1%.
For `CC(C)CCC[C@@H](C)[C@H]1CC[C@H]2[C@@H]3CC=C4c5sc(Nc6cc(C(F)(F)F)cc(C(F)(F)F)c6)nc5CC[C@]4(C)[C@H]3CC[C@]12C` the value was 105%; for `C=C1CC[C@@H]2[C@](C)(COC(C)=O)[C@H](OC(C)=O)CC[C@@]2(C)[C@@H]1CC(Nc1ccc(S(=O)(=O)Nc2nc(C)cc(C)n2)cc1)C1=CCOC1=O` (stereo not given in full), 41%; for `O=C(Nc1ccncc1)C(=O)c1cn(S(=O)(=O)c2ccc(Oc3ccccc3)cc2)c2ccccc12`, 55.4%.
Take `O=C(N=Nc1c(O)[nH]c2ccccc12)Nc1ccccc1Cl`: the growth was 11.5%.
For `[N-]=[N+]=Nc1ncc(-c2ccc(C(F)(F)F)cc2)c(NC2CCCCCC2)n1` the value was 28.9% [100 µM]; for `O=c1ccn(C2CC(O)C(O)C(CO)O2)c(=O)[nH]1` (stereo not given), 149%.
